# Test results published in article PMC4336329 (PLoS ONE, 2015).
# Among all 310,000 compounds or so, about 2,200 (0.71%) showed an effect of 50% or more. Effects have a minus sign here. This excerpt belongs to a sample that is enriched for strong results.
# Target: human ether-à-go-go-related gene (hERG) potassium channel (human, UniProt Q12809)
# Assay: primary screen, population patch clamp on CHO cells stably expressing hERG; higher = less effect of the substance
# Chain of human ether-à-go-go-related gene (hERG) potassium channel (Q12809 whole entry, looked up): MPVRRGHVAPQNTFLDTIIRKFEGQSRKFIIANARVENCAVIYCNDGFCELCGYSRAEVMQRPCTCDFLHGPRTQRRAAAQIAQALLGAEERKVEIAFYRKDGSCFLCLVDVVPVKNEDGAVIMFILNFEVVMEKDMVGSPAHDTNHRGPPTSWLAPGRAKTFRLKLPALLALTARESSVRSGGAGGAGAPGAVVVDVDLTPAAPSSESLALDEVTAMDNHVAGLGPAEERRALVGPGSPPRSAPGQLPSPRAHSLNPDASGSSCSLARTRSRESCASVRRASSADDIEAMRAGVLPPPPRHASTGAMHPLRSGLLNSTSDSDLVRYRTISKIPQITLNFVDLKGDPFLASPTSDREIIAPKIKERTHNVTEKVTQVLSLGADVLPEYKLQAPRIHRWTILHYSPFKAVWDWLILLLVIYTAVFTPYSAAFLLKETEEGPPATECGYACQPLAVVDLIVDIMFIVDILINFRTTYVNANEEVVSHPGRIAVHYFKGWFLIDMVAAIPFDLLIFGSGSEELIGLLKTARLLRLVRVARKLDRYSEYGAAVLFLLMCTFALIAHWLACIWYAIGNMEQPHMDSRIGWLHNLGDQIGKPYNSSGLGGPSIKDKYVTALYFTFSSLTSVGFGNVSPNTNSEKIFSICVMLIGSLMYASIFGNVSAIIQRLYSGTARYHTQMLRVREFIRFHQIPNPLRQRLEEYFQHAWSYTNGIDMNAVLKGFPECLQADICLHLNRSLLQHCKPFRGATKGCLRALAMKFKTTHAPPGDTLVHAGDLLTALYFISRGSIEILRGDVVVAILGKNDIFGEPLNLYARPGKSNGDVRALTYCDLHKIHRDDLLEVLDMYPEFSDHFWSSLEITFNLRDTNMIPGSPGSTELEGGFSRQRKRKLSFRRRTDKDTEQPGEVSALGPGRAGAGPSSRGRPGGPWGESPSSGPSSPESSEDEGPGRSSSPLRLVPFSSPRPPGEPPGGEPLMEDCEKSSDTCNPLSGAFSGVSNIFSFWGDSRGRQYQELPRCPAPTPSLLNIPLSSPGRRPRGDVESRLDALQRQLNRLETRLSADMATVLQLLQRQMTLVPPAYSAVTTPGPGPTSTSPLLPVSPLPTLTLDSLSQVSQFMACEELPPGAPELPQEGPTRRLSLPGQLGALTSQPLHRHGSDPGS
row,SMILES,"hERG current change (%, negative = inhibition) at 1uM"
1,CCOc1ccc(S(=O)(=O)N/N=C(\C)c2ccc(Cl)c(Cl)c2Cl)cc1,12.1%
2,COc1ccc(OCC(=O)Nc2ccc3c(c2)OCO3)cc1,11.7%
3,O=c1nc(-c2ccccc2)n(-c2ccccc2)c2ncccc12,10.8%
4,Cl.Clc1cccc(CN2C3=NCCCN3c3ccccc32)c1,-46.2%
5,CSc1nc(C)c2c(n1)N(c1ccc(F)cc1)CC2,20.1%
6,CCCOc1ccc(OCCN2CCCC(C)C2)cc1.O=C(O)C(=O)O (centres unmarked),0.638%
7,Cc1ccc(C)c(N2CCN(C(=O)C3CCCN(S(=O)(=O)c4c(C)[nH]c(=O)[nH]c4=O)C3)CC2)c1 (centres unmarked),9.86%
8,CCOC(=O)c1c2ccc(OCC(=O)NN)cc2n2ccccc12,13.3%
9,CC(C)c1ccc(N(CC(=O)N2CCN(Cc3ccccc3)CC2)S(C)(=O)=O)cc1,7.12%
10,Cc1c(CC(=O)O)c(=O)oc2c(C)c3occ(-c4ccccc4)c3cc12,19.9%
11,NC(=O)C1CCCN(CC(O)COCc2ccc(Cl)cc2)C1.O=C(O)C(=O)O (centres unmarked),11.5%
12,O=C(NCCCCO)C(F)(F)C(F)(F)C(F)(F)C(=O)NCCCCO,14.4%
13,COc1ccc(C(=O)N/N=C/c2ccc(OC)c(CN3CCc4cc(OC)c(OC)cc4C3C)c2)cc1 (centres unmarked),-85.1%
14,CCOc1ccccc1CN1CCN(Cc2ccc(C)o2)CC1CCO (centres unmarked),-9.63%
15,CCOCCCn1c(SC(C(=O)Nc2cc(C)ccc2C)c2ccccc2)nnc1-c1ccc(Cl)cc1 (centres unmarked),13.5%
16,CCOC(=O)c1[nH]c2ccc(F)cc2c1NC(=O)CN1CCN(C/C=C/c2ccccc2)CC1,-77.3%
17,CCn1ncc(NC(=S)NCCc2ccccc2)c1C(N)=O,2.4%
18,COC(=O)CSc1nnc(CSc2nc(C)cc(C)n2)n1Cc1ccco1,11.5%
19,CNC(=S)NC1CC2CCCC(C1)N2Cc1ccc(C)cc1 (centres unmarked),-4.5%

row,SMILES,"hERG current change (%, negative = inhibition) at 1uM"
1,COc1ccc(/C=C/C(=O)NC2CCN(Cc3ccccc3)CC2)cc1OC,12%
2,CN(Cc1ccccn1)C(=O)C1CCC(=O)N(Cc2cccc(F)c2)C1 (centres unmarked),8.55%
3,Cc1c(C(=O)OCC(=O)Nc2ccc(C(N)=O)cc2)cccc1[N+](=O)[O-],11%
4,C=CCn1c(SCC(O)Cn2c3ccccc3c3ccccc32)nnc1-c1ccco1 (centres unmarked),13.9%
5,COc1ccc(CN2CCC(c3nc4ccc(Cl)cc4[nH]3)CC2)cc1,-84%
6,O=C(Cn1ncc2c1-c1ccccc1OC2)N1CCN(Cc2ccc3c(c2)OCO3)CC1,-31%
7,COc1ccc(CCN2CCCC(CN(C)C(=O)c3ccoc3C)C2)cc1 (centres unmarked),18.4%
8,Cc1ccc2nc3c(cc(C(=O)NCCc4ccccc4)c(=N)n3CCN3CCOCC3)c(=O)n2c1,-82.9%
9,Cc1ccc(-c2nc(CS(=O)CC(=O)NCCN3CCCCCC3)c(C)o2)cc1 (centres unmarked),15.5%
10,Cc1cccc(C)c1OCC(O)CN.Cl.O (centres unmarked),10.5%
11,COc1ccc(Cc2nc3ccc(C(=O)NC(C)c4cn(C)nc4C)cc3o2)cc1 (centres unmarked),9.59%
12,Cc1ccc2[nH]c(=O)c(-c3nc4ccccn4c3NCc3ccco3)cc2c1,-4.3%
13,Cc1ccc(C)c(OCC(O)CN2CCc3ccccc3C2)c1C.Cl (centres unmarked),-56.1%
14,O=C(Nc1ccc2c(c1)OCCO2)C1CCN(C(=O)c2ccc(Cl)cc2)CC1,3.04%
15,COc1ccc(NC(=O)C2CCN(C(=O)c3ccc(OC)cc3)CC2)cc1,-69.6%
16,O=C(CN1CCN(C/C=C/c2ccccc2)CC1)NCc1ccccc1,-53.6%
17,Nc1nc(CN2CCN(C(=O)c3ccco3)CC2)nc(Nc2cccc(Cl)c2)n1,-76.3%
18,Cc1ccc(CN2CCC(c3cc(-c4cccs4)n[nH]3)CC2)cc1,-85.6%
19,COc1ccccc1N1CCN(CCCOc2ccc(F)cc2)CC1,-60.3%

row,SMILES,"hERG current change (%, negative = inhibition) at 1uM"
1,O=S(=O)(c1ccccc1OC(F)(F)F)N1CCN(c2ccnc3cc(Cl)ccc23)CC1,9.89%
2,COc1ccc2c(CN3CC=C(c4ccccc4)CC3)cc(=O)oc2c1,13.1%
3,COc1ccc(CCNC(=O)C(=O)Nc2ccc3c(c2)OCCO3)cc1OC,14.4%
4,CCN=C(NCC)SC1CC(=O)N(c2ccc(OCC)cc2)C1=O (centres unmarked),7.6%
5,NS(=O)(=O)c1ccc(CCNc2nc(CN3CCCCC3)nc3sc4c(c23)CCC4)cc1,-53%
6,N#Cc1nc(COc2ccc(Cl)cc2)oc1N1CCN(Cc2ccccc2)CC1,10.2%
7,O=C(NCc1ccco1)C1CCCN(S(=O)(=O)c2cc(Cl)ccc2Cl)C1 (centres unmarked),2.52%
8,Nc1[nH]c(=O)nc(Nc2ccccc2)c1N=O,8.79%
9,COc1ccc(OCCCCN2CCC(C)CC2)cc1.O=C(O)C(=O)O,0.418%
10,COC(=O)C1(C)Cc2cc(OC(C)=O)c(OC(C)=O)cc2N1 (centres unmarked),11.7%
11,CCSc1nc2sc3c(c2c(=O)[nH]1)CC(C)(CC)OC3 (centres unmarked),18.7%
12,O=C(c1noc2c1CCCC2)N1CCN(c2ccc(F)cc2)CC1,20%
13,CCCCn1c(O)c(C(CC)=Nc2ccc(OC)cc2OC)c(=O)[nH]c1=O,4.73%
14,Cc1ccc(NC(=S)NC(=O)CC2CC(C)(C)OC2=O)cc1 (centres unmarked),8.78%
15,CSc1ncc(Cl)c(C(=O)[O-])n1.[NH3+]CCc1ccccc1,0.119%
16,Cc1ccc(CN2C3=NCCN3c3ccccc32)cc1.Cl,-23.5%
17,Cc1oc(-c2ccc(Cl)cc2)nc1CN1CCCC(C(=O)NC2CC2)C1 (centres unmarked),-18.2%
18,COC(=O)c1ccc(C)c(NC(=O)c2ccc(Cl)c([N+](=O)[O-])c2)c1,5.94%
